We go through seven compounds from PubChem BioAssay (Tox21).

Molecules are shown by their SMILES. Unmarked numbers belong to inactive results. Inconclusive results are not listed. The source made the active and inactive calls. Unless noted, the call rests on the fitted dose curve.

Test [1] in a line: Nuclear factor erythroid 2-related factor 2/antioxidant responsive element (Nrf2/ARE) small molecule agonists: qHTS cell viability counter screen in human keratinocytes (AID 1919968; active means well fitted curve in the direction sought with a large enough effect in the repeat runs; an effect the other way counts as inactive or inconclusive; further: nearly all actives have a fitted effect of over 55% in size). The essentials:
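After a 5 h attachment period, ARE-reporter keratinocytes were dosed with compounds in DMSO and then cultured 23 h at 37 C. Cell viability came from CellTiter-Fluor signal read after a further 1 h.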

Test [2] in a line: Nuclear factor erythroid 2-related factor 2/antioxidant responsive element (Nrf2/ARE) small molecule agonists: luciferase reporter gene qHTS assay in human keratinocytes (AID 1919969). Further: nearly all actives have a fitted effect of over 35% in size. Further: potency means the concentration at half of the fitted maximal effect.
In test [3] the target is Gonadotropin-releasing hormone receptor (Homo sapiens) (UniProt P30968). In words: Human gonadotropin-releasing hormone receptor (GnRHR) small molecule agonists, calcium flux assay in GnRHR-HEK293 cells (AID 1920063). Further: nearly all actives have a fitted effect of over 35% in size. The essentials:
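We seeded human GnRHR-expressing HEK293 cells for 18 hours, loaded them with calcium dye for an hour at 37 C, added test compounds, and recorded fluorescence intensity kinetically for three minutes.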
A general note: Calcium assays in cells follow changes in intracellular calcium, usually with a dye or a luminescent sensor.

Test [4] addresses KiSS-1 receptor (Homo sapiens) (UniProt Q969F8). In words: Human kisspeptin (KISS1R) small molecule agonists, calcium flux assay in KISS1R-HEK293 cells (AID 1920064; active means well fitted curve in the direction sought with a large enough effect in the repeat runs; an effect the other way counts as inactive or inconclusive). The method in brief: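 Kinetic calcium assay, 1 s sampling over 3 min at Ex/Em 480/540, in HEK293 cells engineered with human KISS1R; compounds delivered in DMSO after 1 h dye loading.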
Test [5] in a line: G protein-coupled receptor (GPCR) small molecule agonists, calcium flux assay: HEK293 wild type cell line counter screen (AID 1920065). The essentials: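 Calcium-sensitive dye, loaded 1 h at 37 C into cells cultured 18 h, reports compound-evoked calcium release as fluorescence (Ex/Em 480/540), measured over 3 min. Agonist mode; 15-point titrations, triplicate.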
Test [6] is described as follows: p53 small molecule agonists, cell-based qHTS assay with human liver microsomes (AID 1963577).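 Further: p53 response element beta-lactamase reporter cells with liver microsomes plus NADPH.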 The method in brief:
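With metabolic activation: human liver microsomes (0.5 mg/mL final) plus NADPH (0.5 mg/mL final) added alongside compounds to p53RE-bla cells; 16 h 37 C exposure; beta-lactamase read by LiveBLAzer fluorescence.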
(In general: Quantitative high-throughput screening tests each substance at several concentrations.)

Test [7] can be described thus: p53 small molecule agonists, cell-based qHTS assay with rat liver microsomes (AID 1963578). The essentials: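 Metabolic activation by rat liver microsomes and NADPH, each 0.5 mg/mL final, added right after compounds to p53RE-bla reporter cells (4,000/well, plated 5 h earlier). 16 h at 37 C, then LiveBLAzer substrate for 2 h at room temperature in the dark; fluorescence read-out.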

Test [8] can be described thus: p53 small molecule agonists, cell-based qHTS assay with human liver microsomes: qHTS cell viability counter screen (AID 1963579). Further: nearly all actives have a fitted effect of over 45% in size. The method in brief:
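Metabolic activation used human liver microsomes and NADPH, both 0.5 mg/mL final, over 16 hours at 37 C on p53RE-bla cells (4,000/well). Cytotoxicity measured by CellTiter-Glo luminescence, 30 min at room temperature.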

Test [9] in a line: p53 small molecule agonists, cell-based qHTS assay with rat liver microsomes: qHTS cell viability counter screen (AID 1963580). Further: nearly all actives have a fitted effect of over 45% in size. The method in brief:
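In HCT-116 cells carrying a p53 response element-bla reporter, compounds were metabolically activated in situ by rat liver microsomes with NADPH over 16 h. Cell ATP content then served as the cytotoxicity measure.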

Test [10] in a line: p53 small molecule agonists, cell-based qHTS assay: qHTS cell viability counter screen (AID 1963581). Further: nearly all actives have a fitted effect of over 45% in size. The method in brief:
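Following 5 h attachment, HCT-116 p53RE-bla cells took up compound for 16 h at 37 C; the reporter was read with B/G FRET substrate (2 h RT), and viability then via CellTiter-Glo ATP luminescence.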

A short description of test [11]: p53 small molecule agonists, cell-based qHTS assay (AID 1963582; active means well fitted activation curve with a large enough effect in the signal ratio in the repeat runs, not every such curve was filed as active; the % refers to the signal ratio). The method in brief: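 In this cell-based concentration-response screen, a p53 response element drives beta-lactamase; cells received DMSO-borne compounds after 5 h culture and were incubated a further 16 h before FRET substrate development.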
Test [12] deals with 5-hydroxytryptamine receptor 2A (Homo sapiens) (UniProt P28223). In words: 5-hydroxytryptamine receptor 2A (HTR2A) small molecule agonists, cell-based qHTS assay (AID 1963587). Further: nearly all actives have a fitted effect of over 30% in size. The method in brief:
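HTR2A-CHO cells, plated 18 h at 37 C/5% CO2, dye-loaded 1 h at 37 C; compounds in DMSO added by pin tool (agonist mode). Intracellular calcium flux read as kinetic fluorescence on FDSS over 2 min at 1 s intervals.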

Test [13] concerns the target Muscarinic acetylcholine receptor M1 (Homo sapiens) (UniProt P11229). In words: Cholinergic receptor muscarinic 1 (CHRM1) small molecule antagonists, cell-based qHTS assay (AID 1963588). Further: nearly all actives have a fitted effect of over 40% in size. Further: potency means the concentration at half of the fitted maximal effect. The essentials:
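CHRM1-CHO calcium-flux assay, antagonist mode. Cells were seeded 18 h, dye-loaded 1 h at 37 C and given compound for 5 min at RT, then acetylcholine was added at 50nM. FDSS fluorescence was read 3 min; 15 concentrations, three runs.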

Test [14] shares this target. In words: Cholinergic receptor muscarinic 1 (CHRM1) small molecule agonists, cell-based qHTS assay (AID 1963589). Further: nearly all actives have a fitted effect of over 35% in size. The essentials: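 Measures agonist-induced intracellular calcium rise. Stable human CHRM1 CHO line, 1 h dye load at 37 C, compounds from DMSO, kinetic fluorescence read.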
Test [15] is described as follows: cAMP Responsive Elements (CRE) small molecule agonists, cell-based qHTS assay (AID 1963590). The method in brief:
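A CRE-responsive beta-lactamase reporter in HEK 293T cells was used. Treatment ran 3 h at 37 C; detection used LiveBLAzer B/G FRET substrate for 2 h at room temperature.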

Test [16] in a line: cAMP Responsive Elements (CRE) small molecule antagonists, cell-based qHTS assay (AID 1963591; active means well fitted inhibition curve with a large enough effect in the signal ratio in the repeat runs, not every such curve was filed as active; the % refers to the signal ratio). The essentials:
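HEK293T cells carrying a CRE-driven beta-lactamase reporter receive compound and NKH477 (0.25 uM final) for 3 h. Fluorescence from LiveBLAzer B/G FRET substrate is read after 2 h at room temperature.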

Test [17] addresses Beta-2 adrenergic receptor (Homo sapiens) (UniProt P07550). In words: Adrenergic beta2 receptor (ADRB2) small molecule antagonists, cell-based qHTS assay (AID 1963592). Further: series mostly up to about 92 µM; nearly all actives have a fitted effect of over 50% in size. The essentials:
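Cells (CHO, stable ADRB2 overexpression) incubated 18-20hr at 37C; compounds added from DMSO; agonist mix (1nM isoproterenol, 100uM IBMX, 25uM Ro-20-1724) added; 0.5hr RT; d2-cAMP and anti-cAMP-cryptate added; 1hr RT; 665/615 nm read.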

Test [18] concerns the target D(2) dopamine receptor (Homo sapiens) (UniProt P14416). In words: Dopamine D2 receptor (DRD2) small molecule agonists, cell-based qHTS assay (AID 1963594). Further: nearly all actives have a fitted effect of over 35% in size. The essentials:
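HEK293 cells stably expressing DRD2 were cultured 24 h at 37 C, then given Ro20-1724 (0.1 mM final) and compounds for 10 min at room temperature. NKH477 (200nM) was then added for 30 min. cAMP was read by HTRF.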

The target is the same in test [19]. In words: Dopamine D2 receptor (DRD2) small molecule antagonists, cell-based qHTS assay (AID 1963595; active means well fitted inhibition curve with a large enough effect in the signal ratio in the repeat runs, with a control signal flat; the % refers to the signal ratio). The method in brief:
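HEK293 cells stably expressing DRD2 were preincubated with 0.1 mM Ro20-1724, then with compound for 10 min at room temperature. Cells were stimulated with 200 nM NKH477 plus 12 nM quinpirole for 30 min, and cAMP was read by HTRF.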

Test [20] deals with 5-hydroxytryptamine receptor 2A (Homo sapiens) (UniProt P28223). In words: 5-hydroxytryptamine receptor 2A (HTR2A) small molecule antagonists, cell-based qHTS assay (AID 1963586). Further: nearly all actives have a fitted effect of over 45% in size. The essentials: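 Antagonist-mode intracellular calcium assay: DOI (4 nM) added after 5 min compound pre-incubation at room temperature to dye-loaded HTR2A-CHO cells. Fluorescence followed for 3 min, sampled every second.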
5-hydroxytryptamine receptor 2A (Homo sapiens), sequence (P28223 whole entry, looked up): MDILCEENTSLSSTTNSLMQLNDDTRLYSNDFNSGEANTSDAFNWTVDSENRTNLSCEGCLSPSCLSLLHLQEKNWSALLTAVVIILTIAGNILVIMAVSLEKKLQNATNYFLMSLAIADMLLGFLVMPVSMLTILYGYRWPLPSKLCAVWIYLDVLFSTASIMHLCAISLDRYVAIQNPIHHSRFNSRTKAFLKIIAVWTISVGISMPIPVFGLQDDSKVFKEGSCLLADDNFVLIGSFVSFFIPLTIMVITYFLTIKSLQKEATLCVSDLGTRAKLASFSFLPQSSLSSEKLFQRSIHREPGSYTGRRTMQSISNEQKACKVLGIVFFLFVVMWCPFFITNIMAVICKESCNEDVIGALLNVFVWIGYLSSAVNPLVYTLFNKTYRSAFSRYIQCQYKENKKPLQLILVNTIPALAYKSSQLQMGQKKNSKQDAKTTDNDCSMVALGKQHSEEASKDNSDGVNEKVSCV

Gonadotropin-releasing hormone receptor (Homo sapiens), sequence (P30968 whole entry, looked up): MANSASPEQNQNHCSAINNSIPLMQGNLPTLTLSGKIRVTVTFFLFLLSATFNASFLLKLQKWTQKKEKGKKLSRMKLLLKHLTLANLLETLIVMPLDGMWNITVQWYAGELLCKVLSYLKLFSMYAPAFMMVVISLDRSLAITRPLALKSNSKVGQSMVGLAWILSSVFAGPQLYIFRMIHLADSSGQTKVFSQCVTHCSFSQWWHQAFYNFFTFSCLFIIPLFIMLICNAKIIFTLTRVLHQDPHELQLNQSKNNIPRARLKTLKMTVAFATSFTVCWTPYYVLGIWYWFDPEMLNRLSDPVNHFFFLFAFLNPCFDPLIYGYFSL
KiSS-1 receptor (Homo sapiens), sequence (Q969F8 whole entry, looked up): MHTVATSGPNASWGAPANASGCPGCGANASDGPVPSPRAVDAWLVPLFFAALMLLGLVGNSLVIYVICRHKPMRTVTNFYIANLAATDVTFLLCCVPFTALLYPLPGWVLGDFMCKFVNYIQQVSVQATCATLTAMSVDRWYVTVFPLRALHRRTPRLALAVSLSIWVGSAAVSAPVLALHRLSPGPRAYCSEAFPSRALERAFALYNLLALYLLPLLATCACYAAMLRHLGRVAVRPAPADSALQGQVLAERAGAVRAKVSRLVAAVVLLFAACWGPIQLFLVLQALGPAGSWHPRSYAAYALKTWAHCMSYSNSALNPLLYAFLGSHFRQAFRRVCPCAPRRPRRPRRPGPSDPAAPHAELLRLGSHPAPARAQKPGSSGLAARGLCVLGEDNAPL
Muscarinic acetylcholine receptor M1 (Homo sapiens), sequence (P11229 whole entry, looked up): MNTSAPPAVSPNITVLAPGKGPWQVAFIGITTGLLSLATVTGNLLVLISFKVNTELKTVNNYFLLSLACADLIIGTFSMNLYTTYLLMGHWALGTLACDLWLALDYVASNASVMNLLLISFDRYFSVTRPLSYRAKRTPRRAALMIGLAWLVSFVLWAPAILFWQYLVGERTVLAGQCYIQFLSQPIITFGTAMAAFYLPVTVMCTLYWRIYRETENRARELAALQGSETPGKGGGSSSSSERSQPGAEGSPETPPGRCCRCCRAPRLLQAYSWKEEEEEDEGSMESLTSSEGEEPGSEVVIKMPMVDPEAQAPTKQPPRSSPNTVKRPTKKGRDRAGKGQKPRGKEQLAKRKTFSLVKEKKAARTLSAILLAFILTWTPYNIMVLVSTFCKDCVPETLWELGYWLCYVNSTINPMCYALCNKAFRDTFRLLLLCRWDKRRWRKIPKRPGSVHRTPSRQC
D(2) dopamine receptor (Homo sapiens), sequence (P14416 whole entry, looked up): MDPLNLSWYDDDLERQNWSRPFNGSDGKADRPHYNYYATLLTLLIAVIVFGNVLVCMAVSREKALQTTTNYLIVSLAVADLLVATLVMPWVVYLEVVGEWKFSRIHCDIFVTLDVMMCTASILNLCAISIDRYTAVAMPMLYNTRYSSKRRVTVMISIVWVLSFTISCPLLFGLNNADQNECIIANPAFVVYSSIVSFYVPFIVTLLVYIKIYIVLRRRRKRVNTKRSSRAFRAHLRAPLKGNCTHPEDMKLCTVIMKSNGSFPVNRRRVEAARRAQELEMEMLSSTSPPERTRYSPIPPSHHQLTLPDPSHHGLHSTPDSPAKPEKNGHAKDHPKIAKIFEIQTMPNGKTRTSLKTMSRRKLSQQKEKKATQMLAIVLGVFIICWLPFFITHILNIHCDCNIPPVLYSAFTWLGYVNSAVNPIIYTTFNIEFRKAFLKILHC
Beta-2 adrenergic receptor (Homo sapiens), sequence (P07550 whole entry, looked up): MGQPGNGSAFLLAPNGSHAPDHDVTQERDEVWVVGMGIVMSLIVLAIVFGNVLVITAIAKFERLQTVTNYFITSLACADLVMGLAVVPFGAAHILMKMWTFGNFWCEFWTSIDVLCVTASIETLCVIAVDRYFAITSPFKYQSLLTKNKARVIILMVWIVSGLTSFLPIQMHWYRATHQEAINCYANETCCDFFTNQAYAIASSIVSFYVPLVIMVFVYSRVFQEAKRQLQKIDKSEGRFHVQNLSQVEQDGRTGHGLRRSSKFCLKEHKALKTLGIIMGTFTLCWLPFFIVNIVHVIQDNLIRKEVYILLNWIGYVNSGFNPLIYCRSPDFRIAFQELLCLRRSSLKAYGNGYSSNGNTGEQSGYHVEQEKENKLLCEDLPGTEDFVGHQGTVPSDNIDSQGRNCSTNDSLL

On to `Fc1c(F)c(F)c(Br)c(F)c1F`, for which the Potency result in test [1], in test [2], in test [3], in [4], in test [5] and in [6] was “inactive” each time. For the same compound, the Potency result in test [7], in test [8], in test [9], in test [10], in [11] and in test [12] was “inactive” throughout. Also, the Potency entry in [13], in test [14], in [15], in [16], in [17] and in [18] was “inactive” in each case. The Potency result in test [19] was “inactive”.

Regarding `CC(C)C(=O)Nc1cccc(C2CN3CCSC3=N2)c1` (centres undefined), the Potency entry in test [1], in [2], in test [3], in test [4], in test [5] and in test [6] was “inactive” each time. For the same compound, the Potency result in test [7], in [8], in test [9], in test [10], in [11] and in test [20] was “inactive” in each case. Moreover, the Potency result in [13], in test [14], in test [15], in test [16], in [17] and in test [19] was “inactive” each time.

On to `CCC(=O)OC(C)c1ccccc1` (centres undefined), for which the Potency entry in [1], in [2], in [3], in [4], in test [5] and in test [6] was “inactive” each time. Further, the Potency result in test [7], in test [8], in test [9], in test [10], in test [11] and in test [20] was “inactive” in each case. For the same compound, the Potency entry in test [12], in test [15], in test [17], in test [18] and in [19] was “inactive” in each case.

Consider `NCCNCCN`, for which the Potency result in test [1], in test [2], in test [3], in [4], in test [5] and in test [6] was “inactive” each time. Moreover, the Potency entry in test [7], in test [8], in test [9], in [10], in test [11] and in test [20] was “inactive” each time. Further, the Potency entry in test [13], in [14], in [15], in test [16], in [17] and in test [19] was “inactive” each time.

Turning to `CCCOC(C(=O)OC1CCN(C)CC1)(c1ccccc1)c1ccccc1`, the Potency result in test [1], in [3], in test [4], in test [5], in test [6] and in test [7] was “inactive” each time. Further, the Potency entry in test [8], in [9], in test [10], in [11], in [20] and in test [14] was “inactive” throughout. The Potency entry in test [15], in [16], in test [17], in [18] and in test [19] was “inactive” each time. Besides, the Potency in test [2] is 10.6 µM (active); in [13], 0.729 µM (active).

`CC1=CC(=O)[C@H]2C[C@@H]1C2(C)C`: the Potency result in test [1], in [2], in test [3], in test [4], in test [5] and in test [6] was “inactive” in each case. For the same compound, the Potency entry in test [7], in [8], in test [9], in test [10], in test [11] and in [12] was “inactive” each time. The Potency result in test [13], in test [14], in [15], in test [16], in test [17] and in test [18] was “inactive” in each case. The Potency entry in test [19] is “inactive”.

Regarding `CSc1nnc(C(C)(C)C)c(=O)[nH]1`, the Potency entry in test [1], in test [2], in test [3], in test [4], in test [5] and in test [6] was “inactive” each time. Moreover, the Potency result in test [7], in test [8], in [9], in [10], in [11] and in test [20] was “inactive” throughout. The Potency entry in test [13], in test [14], in [15], in test [16], in test [17] and in [18] was “inactive” each time. Moreover, the Potency entry in [19] was “inactive”.
